# Screening results (PubChem)
# DT40 TDP1 CPT: growth inhibition of DT40 Tdp1-/-;hTDP1 cells with camptothecin (screen for TDP1 inhibitors) | chicken DT40 Tdp1-/-;hTDP1 cells + 20 nM CPT, ATP luminescence, 48 h | Potency, µM (doses to about 46.2 µM), for the others: at the highest dose activity change, negative = growth inhibition, usual class: inhibitors | 420,000 compounds, 12% hits; also: potency is read from the fitted curve at half-maximal effect; nearly all actives have a fitted effect of over 55% in size
#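 Cell growth measured by CellTiter-Glo luminescence after a minimum 48 h, 37 C compound exposure with 20 nM CPT in Tdp1-knockout DT40 cells stably expressing hTDP1, seeded 400/well; qHTS titration format.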
# HT1080-NT tox: kills 2HG-producing HT-1080-NT fibrosarcoma cells | AID 686970 | HT-1080-NT fibrosarcoma viability, CellTiter-Glo ATP luminescence, 48 h | 360,000 compounds, 1.6% hits | Potency, µM (titrated, usually from 46.1 µM), for inactives: at the top dose activity, negative = less viability, usual class: cytotoxic;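 also: NT is the 2HG producing partner of a matched IDH1 knockdown line; potency is read from the fitted curve at half-maximal effect; 0% = DMSO-treated cells and -100% = media-only wells without cells; nearly all actives have a fitted effect of over 55% in size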
#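 Luminescent CellTiter-Glo readout after 48 hours of compound exposure at 37 degrees C defined viability of HT-1080-NT cells. Activity was normalized to DMSO wells and cell-free media wells; concentration-response curves were fitted and assigned curve classes.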
# ALOX12 inh: ALOX12 (human) lipoxygenase inhibition | P18054 | purified 12hLO, xylenol orange hydroperoxide absorbance | Potency, µM (highest dose often 108 µM), without a hit: at the top dose activity change, negative = inhibition, hits mostly inhibitors | 580,000 compounds, 1.1% hits; also: potency is read from the fitted curve at half-maximal effect
# Target sequence (P18054 whole entry, looked up): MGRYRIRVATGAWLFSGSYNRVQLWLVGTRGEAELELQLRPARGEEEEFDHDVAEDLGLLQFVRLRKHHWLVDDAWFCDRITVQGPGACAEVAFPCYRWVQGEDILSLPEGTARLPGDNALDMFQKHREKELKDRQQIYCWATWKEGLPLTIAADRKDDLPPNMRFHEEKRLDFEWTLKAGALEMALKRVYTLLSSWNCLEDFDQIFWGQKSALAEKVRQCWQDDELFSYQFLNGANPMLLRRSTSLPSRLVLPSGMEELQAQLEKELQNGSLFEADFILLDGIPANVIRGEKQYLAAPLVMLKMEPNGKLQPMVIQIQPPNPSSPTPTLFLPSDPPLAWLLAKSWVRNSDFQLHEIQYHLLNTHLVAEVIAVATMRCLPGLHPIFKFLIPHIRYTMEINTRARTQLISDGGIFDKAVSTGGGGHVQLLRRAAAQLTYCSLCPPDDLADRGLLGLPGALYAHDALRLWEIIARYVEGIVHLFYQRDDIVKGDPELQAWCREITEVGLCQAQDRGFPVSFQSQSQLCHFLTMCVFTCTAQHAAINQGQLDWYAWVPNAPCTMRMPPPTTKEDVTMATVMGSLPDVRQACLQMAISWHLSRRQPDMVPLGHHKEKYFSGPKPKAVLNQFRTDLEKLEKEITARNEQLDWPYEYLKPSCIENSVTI
#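 Purified human 12hLO at 150 nM in 25 mM Hepes, 0.01% Triton X-100, pH 7.0, preincubated 15 min at room temperature with compound. Reaction started with 40 uM arachidonic acid, 30 min at room temperature. Hydroperoxide measured by Fe-xylenol orange, 573/405 nm absorbance ratio.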
# TDP1 cell noCPT: qHTS for Inhibitors of human tyrosyl-DNA phosphodiesterase 1 (TDP1): qHTS in cells in absence of CPT. Potency, µM (highest dose often 46.2 µM), inactives show at the highest dose activity change, negative = growth inhibition, most hits filed as inhibitors. AID 686978, 2013. DT40 Tdp1-/- hTDP1 cells, no CPT, ATP luminescence, 48 h. 420,000 compounds, 15% hits; also: potency is read from the fitted curve at half-maximal effect; nearly all actives have a fitted effect of over 55% in size
#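 Seeded 400 DT40-hTDP1 cells/well (vehicle DMSO, no 20 nM CPT); pinned compounds; ≥48 hr at 37 °C; CellTiter-Glo luminescence as viability measure.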
# HT1080 IDH1KD tx: HT-1080 IDH1 knockdown cell toxicity (counter line); HT-1080 IDH1 knockdown viability, ATP luminescence, 48 h; 360,000 compounds, 2% hits; Potency, µM (titrated, usually from 46.1 µM), for inactives: top-dose activity, negative = toxicity, usual class: cytotoxic; AID 686971;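 also: potency is read from the fitted curve at half-maximal effect; 0% = DMSO wells and -100% = cell-free medium wells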
#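 Viability of IDH1-knockdown HT-1080 fibrosarcoma cells was assessed by CellTiter-Glo after 48 h at 37 °C with titrated compound; concentration-effect curves were classified by fit quality and response size.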
# IL1B secr inh: blocks inflammasome-driven IL-1 beta release. THP-1 LPS/ATP IL-1B secretion, AlphaLISA, 16 h; hits give low values. activity change, % at 57.5 µM. 360,000 compounds, 4.7% hits. AID 743279; in the data active = activity change below about -50%; inconclusive = mostly about -30% to -49%
#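 THP-1 cells pretreated 1 hr with compounds (up to 57.5 uM final), then stimulated with LPS (250 ng/mL final) plus ATP (1.25 mM final); secreted IL-1B measured by AlphaLISA after 16 hr, decreased signal indicating inhibition.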
# Starred values were filed as active, the others as inactive; ? = inconclusive; . = no result shown; [ ] = another dose, or the depositor's remark. Only a selection was taken, and hits are over-represented in it overall. Unless noted, calls follow the shape of the dose curve; as a rule, active = well fitted curve in the direction sought with a large enough effect; inconclusive = small, poorly fitted or top-dose-only effect, or another doubt; inactive = no such curve, though single readings can be large; an effect the other way counts as inactive or inconclusive. Unless noted, % is scaled to controls: 0 for no effect and ±100 for the full control effect.
SMILES,DT40 TDP1 CPT,HT1080-NT tox,ALOX12 inh,TDP1 cell noCPT,HT1080 IDH1KD tx,IL1B secr inh
Cc1cccc(NC(=O)c2ccc(OCc3c(C)noc3C)cc2)n1,?,-3%,19%,13µM*,-9%,53
c1ccc(C2=Nn3c(nnc3-c3cccs3)SC2)cc1,2%,-5%,72%,?,-2%,.
CCOc1ccc2[nH]c(=O)c(C(c3nnnn3CC3CCCO3)N3CCc4ccccc4C3)cc2c1 (stereo not drawn),16µM*,-3%,-18%,23µM*,9%,-24
Cc1noc(C)c1-c1cc(-c2ccc(N3CCOCC3)nc2)cn2cncc12,.,.,46%[176 µM],.,.,.
COc1ccc2[nH]c(=O)c(C(c3nnnn3CC3CCCO3)N3CCCCC3)cc2c1 (stereo not drawn),5%,10%,-18%,-3%,8%,0
COc1ccccc1-c1ccnc(-n2ncc(C(=O)NC(C)(C)CO)c2C2CC2)n1,3%,.,-4%,-6%,.,.
Cc1ccc(-n2ncc(C(=O)N3CCN(c4cc(Cl)ccc4C)CC3)c2C2CCN(C(=O)OC(C)(C)C)CC2)cc1,?,.,-7%,-24%,.,.
CCOc1cc2c(cc1OCC)CN(CC(=O)Nc1ccccc1C(=O)NC1CC1)CC2,?,5%[9.24 µM],9%,-14%,5%,-26
COCCN[C@@H]1C[C@@H]2c3[nH]c4ccccc4c3C[C@@H](C(=O)OC)N2[C@H](c2cccc(OC)c2)C1,.,.,5%,.,.,.
Cc1oc(-c2ccccc2NC(=O)C2CCC2)nc1CNC(=O)Cc1cc(F)cc(F)c1,.,.,25%,.,.,.
CCNC(=O)[C@@H]1C[C@H](N)CN1C(=O)Cc1ccc(OC)cc1OC,.,.,37%,.,.,.
CCCCOCCCN1CC(=O)N2[C@@H](Cc3c([nH]c4ccccc34)C2(C)C)C1=O,?,-8%,0%,18µM*,3%,-17
Cc1oc(-c2ccccc2Cl)nc1Cn1c(SCc2cccc(F)c2)nc2cccnc21,23µM*,.,12%,26µM*,.,.
Cc1cccc(N(C(=O)c2nsc(Cl)c2Cl)C(C(=O)NC2CCCC2)c2ccc(O)cc2)c1C (stereo not drawn),?,-2%,-6%,?,-14%,-73*
CC(=O)N1c2ccc(S(=O)(=O)N3CCCC(C(=O)Nc4ccc(F)cc4)C3)cc2CC1C (stereo not drawn),?,-4%,13%,23µM*,-15%,-5
CCCCN(CC)CCNC(=O)c1ccc2c(Cl)c3c(nc2c1)CCC3,?,21µM*,0%,16µM*,23µM*,?
Cc1cc(Nc2nc3ccccc3c3nnc(C)n23)ccc1Br,?,.,1%,18µM*,.,.
CCC(C)Sc1ccc([C@@H]2[C@H]3C(=O)N(CC)C(=O)[C@H]3[C@]3(C(=O)OC)CCCCN23)cc1 (stereo partly drawn),?,-21%,?,16µM*,-30%,-10
COc1ccc(Cl)cc1NCCC(O)c1ccc(F)cc1 (stereo not drawn),18µM*,2%,0%,9.2µM*,0%,-1
Clc1ccc(CNc2nnnn2-c2ccccc2)c(Cl)c1,?,-8%,19%,?,-12%,-7
COCCn1nnnc1C(c1cc2c(C)cc(C)cc2[nH]c1=O)N1CCCCCC1 (stereo not drawn),23µM*,-22%,.,18µM*,?,-19
CCC1CN(C(=O)N2CCC(C(=O)Nc3ccccc3OC)CC2)c2ccccc2O1 (stereo not drawn),18µM*,1%,12%,?,-1%,34
CCN(Cc1ccccc1)C(c1cc2cc(C)ccc2[nH]c1=O)c1nnnn1CCOC (stereo not drawn),-25%,5%,?,?,1%[9.24 µM],-9
O=C(CN1C(=O)NC2(CCCCCC2)C1=O)c1ccc(F)cc1,-27%,-1%,0%,-25%,-1%,-5
